Source: PubChem (National Center for Advancing Translational Sciences (NCATS))
An excerpt weighted towards active compounds, which were near 7.3% of everything screened.
SMN2 splice up = qHTS Assay for Enhancers of SMN2 Splice Variant Expression. HEK293 SMN2-luciferase splicing reporter, luminescence, 30-36 h. Potency, µM (doses to about 46.1 µM), inactives show at the highest dose activity change, positive = activation, hits mostly activators. 210,000 tested, 2.8% active. AID 1458, 2008; note: % of control where 0% means no effect; nearly all actives have a fitted effect of over 55% in size
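qHTS luciferase splicing reporter: luminescence rises when SMN2 exon 7 is included in transfected HEK293 cells. Compound exposure lasted 30-36 h at 37C, with 4.5 mM final sodium butyrate as control, followed by a ONE-Glo read.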
FLuc modulator = qHTS profiling assay for firefly luciferase inhibitor/activator using purifed enzyme and Km concentrations of substrates (counterscreen for miR-21 project) | Luciferin 4-monooxygenase (Photinus pyralis), P08659 | purified FLuc, Km substrates, luminescence inhibition | Potency, µM (doses to about 57.5 µM), for inactives: at the top dose activity change, negative = inhibition, hits mostly inhibitors | 360,000 tested, 6.9% active | AID 588342, 2011;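 note: plate controls were vehicle for no effect and reference inhibitor for full effect; nearly all actives have a fitted effect of over 55% in size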
Target sequence (P08659 whole entry, looked up): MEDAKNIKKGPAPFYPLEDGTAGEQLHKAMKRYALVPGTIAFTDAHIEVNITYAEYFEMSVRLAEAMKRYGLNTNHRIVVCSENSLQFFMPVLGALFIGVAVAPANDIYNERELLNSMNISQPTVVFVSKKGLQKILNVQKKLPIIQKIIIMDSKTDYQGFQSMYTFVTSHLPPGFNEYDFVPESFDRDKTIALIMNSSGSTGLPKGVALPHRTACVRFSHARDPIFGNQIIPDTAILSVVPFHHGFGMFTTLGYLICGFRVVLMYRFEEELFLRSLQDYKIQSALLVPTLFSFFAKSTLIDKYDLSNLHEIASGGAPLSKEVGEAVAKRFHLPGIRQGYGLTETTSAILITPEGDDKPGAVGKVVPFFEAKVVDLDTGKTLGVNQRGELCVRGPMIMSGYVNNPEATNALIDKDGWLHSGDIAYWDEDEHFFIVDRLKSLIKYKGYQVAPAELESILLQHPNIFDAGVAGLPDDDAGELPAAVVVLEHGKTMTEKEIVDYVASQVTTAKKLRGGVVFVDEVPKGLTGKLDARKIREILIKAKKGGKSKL
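Purified P. pyralis luciferase (10nM final) with 10uM D-luciferin and 10uM ATP (Km levels) in 50mM Tris acetate pH 7.5, 10mM Mg acetate, 0.01% Tween-20, 0.05% BSA; qHTS 6-point titration, ~60 µM downward; luminescence read.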
Luc counter = Counterscreen for Luciferase (Kinase-Glo TM) Inhibition; Luciferin 4-monooxygenase (Photuris pensylvanica), Q27757; Kinase-Glo luciferase, ATP luminescence, 8 min; Potency, µM (doses to about 38.3 µM), without a hit: at the top dose activity change, negative = inhibition, actives largely listed as inhibitors; 200,000 tested, 0.28% active; AID 1379, 2008; note: % is set by controls: 0 for no effect and ±100 for the full control effect; nearly all actives have a fitted effect of over 60% in size
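Substrate mix (final 50 mM imidazole pH 7.2, 50 mM KCl, 7 mM MgCl2, 10 uM ATP, 0.01% Tween 20, 0.05% BSA) plus pin-tool compound, then Kinase-Glo detection mix; 8 min ambient, luminescence read.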
ELG1 genotox = qHTS screen for small molecules that induce genotoxicity in human embryonic kidney (HEK293T) cells expressing luciferase-tagged ELG1; HEK293T ELG1-luciferase reporter, luminescence, 16 h; Potency, µM (titrated, usually from 46 µM), without a hit: at the top dose activity change, positive = activation, usual class: activators; 330,000 tested, 1.3% active; note: % of control where 0% means no effect; nearly all actives have a fitted effect of over 60% in size
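Step 1: seed 2,000 HEK293T ELG1-luciferase cells per well. Step 2: add compound or DMSO, incubate 16 hr at 37 °C. Step 3: ONE-Glo, 30 min at room temperature, read luminescence.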
NPC1 promoter act = qHTS Assay for NPC1 Promoter Activators; Potency, µM (titrated, usually from 9.22 µM), without a hit: at the top dose activation, actives largely listed as activators; 320,000 tested, 2.4% active; Huh7 NPC1 promoter luciferase reporter, 24 h; AID 485313, 2010; note: % of control where 0% means no effect; nearly all actives have a fitted effect of over 60% in size
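Readout is luciferase luminescence, reflecting NPC1 promoter activation in stably transfected Huh7 cells after 24 h compound exposure at 37 °C in reduced-serum medium with 10% FBS.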
Rab9 promoter act = qHTS Assay for Rab9 Promoter Activators. AID 485297, 2010. Potency, µM (top dose mostly 9.22 µM), for the others: at the top dose activation, negative = inhibition, usual class: activators. Huh7 Rab9 promoter-luciferase reporter, luminescence, 24 h. 320,000 tested, 2.8% active; note: % of control where 0% means no effect; nearly all actives have a fitted effect of over 60% in size
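Promoter activation is measured as luciferase luminescence in Huh7 cells stably transfected with a Rab9 promoter–luciferase construct, following 24 h compound exposure at 37 °C and 10 min reagent incubation at ambient temperature.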
* hit, by the source's call; ? = inconclusive; . = not tested or not shown; [ ] = dose if it differs, or a comment. Calls come from the whole dose curve; as a rule, active = well fitted curve in the direction sought with a large enough effect; inconclusive = small, poorly fitted or top-dose-only effect, or another doubt; inactive = no such curve, though single readings can be large; an effect the other way counts as inactive or inconclusive. Potency is the fitted concentration of half-maximal effect.

SMILES	SMN2 splice up	FLuc modulator	Luc counter	ELG1 genotox	NPC1 promoter act	Rab9 promoter act
CC12CC[C@@H]3c4ccc(OP(=O)(O)O)cc4CCC3C1CCC2=O (some centres not stated)	11.6%[9.22 µM]	.	-3.1%[7.66 µM]	.	.	.
COc1ccc(-c2noc(-c3ccccc3C(=O)Nc3cccnc3)n2)cc1	4.7%	13.5µM*	-0.4%	-8.7%	15.5%	28.7%
CCC(=O)Oc1ccc(/C=C(\C#N)c2nc3ccccc3[nH]2)cc1OC	?	2.69µM*	.	.	.	.
Cc1ccccc1OCC(=O)OCC(=O)Nc1ccc2c(c1)OCO2	.	.	.	2.3%	.	.
COc1ccc(Nc2nc(-c3ccc4c(c3)NC(=O)CO4)cs2)cc1	-63.9%	?	-0.3%	-10.0%	8.5%	17.8%
CCOc1ccc(-c2nnc(-c3cccs3)o2)cc1OCC	23.5%	?	-0.8%	?	3.55µM*	?
CC(=O)N1CCCc2cc(S(=O)(=O)NCc3ccc(OC(C)C)cc3)ccc21	.	3.3%	.	.	.	.
COc1ccc(NC(=O)c2cnc3sc(N4CCOCC4)nn3c2=O)c(OC)c1	.	-0.8%	.	.	.	.
COc1ccc(-c2noc(-c3ccccc3C(=O)Nc3cccc(OC)c3)n2)cc1	-35.3%	10.7µM*	-4.6%	-1.0%	5.1%	-2.4%
CCn1cc(/C=C/C(=O)c2ccc(O)cc2)c(C)n1	.	10.7µM*	-3.6%	10.3µM*	?	?
COc1ccc(NC(=O)CSc2ccccc2)c(OC)c1	22.4µM*	26.9µM*	-3.9%	15.3%	?	3.98µM*
Cc1cccc(S(=O)Cc2ccc(C(=O)NC3CCCCCC3)o2)c1 (configuration not stated)	.	-3.1%	.	.	.	.
c1ccc(CN2CCC3(CC2)SSC2(CCN(Cc4ccccc4)CC2)SS3)cc1	-2.9%[9.22 µM]	.	-2.7%[7.66 µM]	.	.	.
O=C(NCC1CCCO1)c1cn(-c2ccccc2)nc1-c1ccccc1 (configuration not stated)	.	6.75µM*	.	-2.2%	14.3%	3.2%
CCn1c(SCC(=O)Nc2ccc3c(c2)OCO3)nnc1C1CC1	.	-11.9%	.	-0.7%	-4.9%	-4.3%
Cc1ccc(CNC(=O)c2oc3ccc(S(=O)(=O)N4CCCC(C)C4)cc3c2C)cc1 (configuration not stated)	-29.9%	2.3%	.	.	.	.
Cc1cc2c(cc3c(SCc4ccccc4Cl)nnc(C)n32)o1	.	13.5µM*	.	.	.	.
COc1ccc(OC)c(N=c2oc3cc(O)ccc3cc2C(N)=O)c1	-27.0%	21.3µM*	?	-0.7%	-1.0%	16.2%
COC(=O)CCC(=O)OC1(C)C(=O)C=C2C=C(C3CC3)N(c3ccc(OC)cc3)C=C2C1=O (configuration not stated)	1.3%[9.22 µM]	.	-4.6%[7.66 µM]	.	.	.
COc1ccccc1-c1nc2c(c(SCC(=O)Nc3ccc(C)c(C)c3)n1)Cc1c(CO)cnc(C)c1O2	.	-10.9%	.	.	.	.
Cc1ccc(NC(=S)N/C(=N/S(=O)(=O)c2ccccc2)c2ccccc2)cc1	-1.1%	10.7µM*	-2.9%	23.1µM*	8.6%	2.5%
CNC(=S)Nc1cccc(C(=O)OC)c1	.	-3.3%	.	17.8%	3.55µM*	2µM*
COc1ccc(/C=N/c2nc3ccccc3n2CCN2CCCCC2)cc1OC	6.6%	-8.9%	17.1%	-0.5%	-2.8%	-2.4%
N#CC(=C1CCCC1)c1nc(-c2ccccc2O)cs1	?	1.35µM*	?	3.66µM*	2.82µM*	3.55µM*
CC(=O)Nc1ccc2nc3ccccc3nc2c1	.	19µM*	.	20.6µM*	2.82µM*	3.98µM*
SMILES	SMN2 splice up	FLuc modulator	Luc counter	ELG1 genotox	NPC1 promoter act	Rab9 promoter act
COCCNC(=O)C1CC(c2ccccc2[N+](=O)[O-])=NO1 (configuration not stated)	-11.6%	-0.2%	-2.1%	3.1%	0.3%	2.0%
CSc1ccccc1OCc1cc(C(=O)N2CCC(c3ccncc3)CC2)no1	.	-17.4%	.	-8.3%	-24.5%	-19.8%
COc1ccc(/C=N/Nc2nc(Nc3ccccc3)nc(N3CCCCC3)n2)c(OC)c1	-21.5%	6.75µM*	0.0%	-1.7%	-2.4%	-2.6%
CC(=O)Nc1nc2c(C)cc(NC(=O)C3CCCCC3)cc2s1	.	.	.	?	2.24µM*	1.78µM*
CC(C)NC(=O)c1onc(CSc2cccc3ccccc23)c1C(=O)O	-1.8%	26.9µM*	-1.3%	-4.1%	1.0%	-4.9%
CCOC(=O)C1CCN(C(=O)CN2c3ccc(C(C)C)cc3-c3ccccc3S2(=O)=O)CC1	.	-14.5%	.	.	.	.
COc1ccc(NC(=O)c2ccc(-c3ccccc3C(F)(F)F)o2)cc1	-0.7%	19µM*	-1.2%	9.0%	8.5%	3.5%
CC(=O)c1cccc(NC(=O)CCc2nc3cccnc3n2Cc2cccs2)c1	-17.6%	-10.3%	.	.	.	.
COc1c(Cl)cc(Cl)cc1/C=C(\C#N)c1nc2ccccc2[nH]1	.	2.1%	.	.	.	.
CC(C)(C)c1ccc(/C=N/OCC(=O)NCc2ccccc2)cc1	-14.5%	16.9µM*	1.2%	-1.1%	0.0%	-8.7%
CC(C)c1cnc2c(c1SCC(=O)Nc1ccc(C(N)=O)cc1)c(=O)n(C)c(=O)n2C	.	-12.5%	.	.	.	.
CCCCn1c(/N=C/c2c[nH]c3ccccc23)nc2ccccc21	-25.3%	9.53µM*	-4.0%	-1.3%	1.6%	-1.2%
CC(C)(C)c1ccccc1NC(=O)C1=COCCO1	.	2.1%	.	6.2%	-1.0%	2.4%
Cc1[nH]n(-c2ccccc2)c(=O)c1N=Nc1ccccc1O	.	8.49µM*	-2.2%	9.7%	-29.6%	-41.8%
NC(=O)c1ccccc1OCC(=O)Nc1ccc2c(c1)OCCO2	.	8.49µM*	.	?	?	3.16µM*
CCC(C)NC(=O)CNC(=O)c1nn(-c2ccc(OC)c(Cl)c2)c(=O)c2ccccc12 (configuration not stated)	.	-10.5%	.	-5.6%	-3.1%	-3.8%
COc1ccc(/C=N/Nc2nc(N3CCCC3)nc(N3CCCC3)n2)c(OC)c1OC	-2.7%	-4.2%	-0.6%	-2.8%	-1.7%	3.3%
Cc1oc2ncn(CC(C)C)c(=O)c2c1C(=O)NCCc1ccc(Cl)cc1	.	0.3%	.	.	.	.
COCCNc1oc(-c2ccccc2Cl)nc1C#N	0.0%	19µM*	0.0%	1.8%	17.2%	9.1%
CCC(=O)Nc1ccc(C(=O)COC(=O)Cc2ccsc2)cc1	.	10.7µM*	.	0.8%	-4.9%	3.4%
